Results as given in the supplement of paper PMC9262897, “Low-cost anti-mycobacterial drug discovery using engineered E. coli” (Nature Communications, 2022).
Structures can show the parent of a compound that is named as a salt. ± gives the standard deviation of the averaged measurements.

Tests used:
Assay in all cases: growth (OD600 after 10 h); higher = more growth (less inhibition)
[1] = system: E. coli TESEC Alr+ wild-type control; details: compound 0.1 mM; raw OD600 reference: median of DMSO wells 0.241, cell-free background 0.041
Method: (§1)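 TESEC Mtb Alr E. coli, or the Alr+ wild-type control, in 384-well plates with Prestwick library compounds at 0.1 mM and 1% DMSO, across arabinose induction levels of 1E3 to 1E7 nM. Growth is read as OD600 after 10 h at 37 °C in triplicate biological replicates.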

E. coli TESEC Mtb Alr [2] = details: compound 0.1 mM
Method: as §1

E. coli TESEC Mtb Asd = details: compound 0.1 mM
Method: (§2)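 TESEC E. coli strains in which the native enzyme is deleted and replaced by arabinose-inducible Mtb Asd, DapB, CysH or TrpD, each grown in its selective medium. Strains were screened against the Prestwick library at 0.1 mM and 1% DMSO in 384-well format at low and high arabinose induction. Growth is read as OD600 after 10 h in triplicate.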

E. coli TESEC Mtb DapB = details: compound 0.1 mM
Method: as §2

E. coli TESEC Mtb Alr [3] = details: compound 0.1 mM; remark: listed apart in the source
Method: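 TESEC Mtb Alr E. coli (ΔaraC ΔtolC ΔentC Δalr ΔdadX, arabinose-inducible Mtb Alr) or the Alr+ wild-type control strain, grown in defined M9-fructose medium without D-alanine in 96-well plates with Prestwick library compounds at 0.1 mM and 1% DMSO. Low Alr induction is 0.1 µM arabinose and high induction is 10 mM arabinose.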

[4] = arabinose 1000 nM, raw OD600 reference: median of DMSO wells 0.294, cell-free background 0.041
[5] = arabinose 10000 nM, raw OD600 reference: median of DMSO wells 0.264, cell-free background 0.041
[6] = arabinose 100000 nM, raw OD600 reference: median of DMSO wells 0.201, cell-free background 0.041
[7] = arabinose 1000000 nM, raw OD600 reference: median of DMSO wells 0.193, cell-free background 0.041
[8] = arabinose 10000000 nM, raw OD600 reference: median of DMSO wells 0.146, cell-free background 0.041
[9] = arabinose induction (level): High, raw OD600 reference: median of DMSO wells 0.331, cell-free background 0.041
[10] = arabinose induction (level): Low, raw OD600 reference: median of DMSO wells 0.417, cell-free background 0.041
[11] = arabinose induction (level): High, raw OD600 reference: median of DMSO wells […], cell-free background 0.041
[12] = arabinose induction (level): Low, raw OD600 reference: median of DMSO wells 0.227, cell-free background 0.041
[13] = arabinose 100 nM, raw OD600 reference: median of DMSO wells 0.413, cell-free background 0.052
[14] = arabinose 10000000 nM, raw OD600 reference: median of DMSO wells […], cell-free background 0.052

Structure (SMILES) | growth [1] | growth (E. coli TESEC Mtb Alr [2]; [4]) | growth (E. coli TESEC Mtb Alr [2]; [5]) | growth (E. coli TESEC Mtb Alr [2]; [6]) | growth (E. coli TESEC Mtb Alr [2]; [7]) | growth (E. coli TESEC Mtb Alr [2]; [8]) | growth (E. coli TESEC Mtb Asd; [9]) | growth (E. coli TESEC Mtb Asd; [10]) | growth (E. coli TESEC Mtb DapB; [11]) | growth (E. coli TESEC Mtb DapB; [12]) | growth (E. coli TESEC Mtb Alr [3]; [13]) | growth (E. coli TESEC Mtb Alr [3]; [14])
O=C(NCNC(=O)NC1C(=O)NC(=O)N1CO)NC1C(=O)NC(=O)N1CO (stereo not drawn) [Imidurea] | 0.231 ± 0.0035 | 0.2874 ± 0.0013 | 0.289 ± 0.0059 | 0.193 ± 0.036 | 0.231 ± 0.022 | 0.135 ± 0.0032 | 0.336 ± 0.057 | 0.358 ± 0.074 | 0.207 ± 0.024 | 0.215 ± 0.032 | 0.44 ± 0.021 | 0.345 ± 0.012
C[C@]12N[C@H](Cc3ccccc31)c1ccccc12 [Dizocilpine maleate] | 0.2374 ± 0.0019 | 0.286 ± 0.009 | 0.273 ± 0.0096 | 0.158 ± 0.014 | 0.123 ± 0.0042 | 0.134 ± 0.0024 | 0.179 ± 0.014 | 0.415 ± 0.059 | 0.179 ± 0.019 | 0.18 ± 0.012 | 0.4169 ± 0.0029 | 0.304 ± 0.01
C[C@]12CC[C@H]3[C@@H](CCC4=CC(=O)CC[C@@H]43)[C@@H]1CC[C@@H]2O [Nandrolone] | 0.154 ± 0.0082 | 0.201 ± 0.014 | 0.226 ± 0.012 | 0.118 ± 0.0031 | 0.0814 ± 0.0003 | 0.115 ± 0.0021 | 0.106 ± 0.0027 | 0.267 ± 0.1 | 0.1471 ± 0.0014 | 0.159 ± 0.0037 | 0.408 ± 0.0099 | 0.211 ± 0.0078
Cc1cccc(C)c1NC1=NCCCS1 [Xylazine] | 0.236 ± 0.0094 | 0.284 ± 0.0052 | 0.247 ± 0.0072 | 0.208 ± 0.029 | 0.169 ± 0.0055 | 0.137 ± 0.006 | 0.298 ± 0.051 | 0.34 ± 0.11 | 0.209 ± 0.016 | 0.226 ± 0.022 | 0.424 ± 0.0078 | 0.352 ± 0.023
